About 770 (37%) of roughly 2,100 compounds were called active. Some of the results follow. Unmarked numbers belong to inactive results.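 Rule for the calls: active = by-eye trace score of 1 for enhancers or -1 for inhibitors, so actives lie on both sides (some results past the limit were not filed as active); inactive = score 0, or 3 fluorescent, or 4 baseline rise.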

In this assay the target is G protein-activated inward rectifier potassium channel 2 (Homo sapiens) + G protein-activated inward rectifier potassium channel 1 (Homo sapiens) (UniProt P48051+P48549). The assay can be described thus: GIRK1/2 thallium flux modulators, retest, confirmation, cell-based, HEK293 rmGlu8/hGIRK1/2, FluoZin-2 (AID 623911). As to conditions: HEK293 rmGlu8/hGIRK1/2, thallium flux FluoZin-2; actives lie on both sides; glutamate co-added at its EC20 level.
G protein-activated inward rectifier potassium channel 2 (Homo sapiens) + G protein-activated inward rectifier potassium channel 1 (Homo sapiens), sequence (P48051 whole entry, looked up): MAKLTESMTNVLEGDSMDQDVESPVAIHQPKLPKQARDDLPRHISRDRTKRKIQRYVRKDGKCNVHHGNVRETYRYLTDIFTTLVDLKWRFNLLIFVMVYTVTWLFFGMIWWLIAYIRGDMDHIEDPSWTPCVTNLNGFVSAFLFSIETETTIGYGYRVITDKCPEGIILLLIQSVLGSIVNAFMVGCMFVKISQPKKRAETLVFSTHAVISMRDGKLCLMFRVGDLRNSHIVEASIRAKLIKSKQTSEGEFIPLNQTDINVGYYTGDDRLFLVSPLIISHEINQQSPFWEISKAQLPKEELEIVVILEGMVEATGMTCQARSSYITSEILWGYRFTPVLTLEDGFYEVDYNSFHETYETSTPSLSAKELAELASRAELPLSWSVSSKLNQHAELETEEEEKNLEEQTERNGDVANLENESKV
G protein-activated inward rectifier potassium channel 2 (Homo sapiens) + G protein-activated inward rectifier potassium channel 1 (Homo sapiens), sequence (P48549 whole entry, looked up): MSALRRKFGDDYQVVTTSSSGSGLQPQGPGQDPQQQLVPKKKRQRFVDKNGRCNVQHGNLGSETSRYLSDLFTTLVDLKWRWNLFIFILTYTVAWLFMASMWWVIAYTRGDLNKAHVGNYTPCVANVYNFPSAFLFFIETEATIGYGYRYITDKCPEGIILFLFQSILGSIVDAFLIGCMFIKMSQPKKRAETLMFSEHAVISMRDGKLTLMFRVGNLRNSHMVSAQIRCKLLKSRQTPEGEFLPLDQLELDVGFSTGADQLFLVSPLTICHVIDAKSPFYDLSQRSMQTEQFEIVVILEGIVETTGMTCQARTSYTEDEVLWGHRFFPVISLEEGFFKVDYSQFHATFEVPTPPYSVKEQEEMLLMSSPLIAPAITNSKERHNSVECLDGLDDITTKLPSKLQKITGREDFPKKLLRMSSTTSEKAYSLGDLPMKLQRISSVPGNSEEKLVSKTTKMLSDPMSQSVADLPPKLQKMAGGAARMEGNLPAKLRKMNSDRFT
With `O=C(NC(=S)NCCc1ccccc1)c1ccccc1`, the manual score was 0.

Consider `Cc1cccc(NC(=S)NNC(=O)c2csc3c2CCCC3)c1`, for which the manual score is 1 (active).

For `O=C(NCCCCNC(=O)c1cccnc1)c1cccnc1`, the manual score is 0.

`Cc1ccccc1C(=O)Nc1nc(=S)ss1`: the manual score is 0.

For the compound `COc1cccc(-n2c(SCC(=O)NCCC3=CCCCC3)nc3n[nH]c(C)c3c2=N)c1`, the manual score is -0.5.

Take `CCN(C(=O)CSc1nc2ccccc2n1CCc1ccccc1)C1CCS(=O)(=O)C1` (configuration not stated): the manual score is 0.

`CCOC(=O)CSc1nc2c(sc(=S)n2-c2ccccc2OC)c(=O)n1Cc1ccco1`: the manual score is -1 (active).

Consider `CCc1nc(SCc2ccc(F)cc2)[nH]c(=O)c1C#N`, for which the manual score is 3.

Turning to `Cc1c(C(=O)O)sc2nc3n(c(=O)c12)CCC(C)CC3` (configuration not stated), the manual score was 0.

Consider `CCCc1cc(=O)n2[nH]c(-c3ccc(Br)cc3)cc2n1`, for which the manual score was 0.

In the case of `CCc1cccc(NC(=O)CCSCCC(=O)Nc2cccc(CC)c2)c1`, the manual score was 0.

Regarding `S=C1Nc2ccccc2Sc2ccc(Cl)cc21`, the manual score was 0.

As for `CCOC(=O)C(C)Sc1nnc(-c2c[nH]c3ccccc23)n1C` (configuration not stated), the manual score is -0.5.

As for `Cc1ccc(S(=O)(=O)N/N=C/c2ccc(OC3CSC3)cc2)cc1`, the manual score is 0.

Take `CCn1c(=S)[nH]c2nc3c(cc2c1=O)CCCC3`: the manual score is 1 (active).

As to `Cc1cc(C)c2nc(SCC(=O)NCCC3=CCCCC3)cc(C)c2c1`, the manual score was 1 (active).

With `C=CCn1c(=O)c2c(C)c(C)sc2n2c(Nc3ccc(OC)cc3)nnc12`, the manual score was -0.5.

Turning to `CCOn1c(=O)c(-c2cccs2)[n+]([O-])c2ccccc21`, the manual score is 3.

As to `O=c1c2c(nc3c(-c4cccc(Br)c4)c[nH]n13)CCCC2`, the manual score was 0.

On to `O=C1CC(N2CCN(c3nc4ccccc4s3)CC2)C(=O)N1c1ccc(F)cc1` (configuration not stated), for which the manual score is 0.

As to `O=C(Nc1nc(-c2ccccc2)c(-c2ccccc2)o1)c1ccc(F)cc1`, the manual score is 1 (active).

`COc1ccc(C2CC(c3ccc(Cl)c(Cl)c3)Nc3nc(N)nn32)cc1` (configuration not stated): the manual score was 1 (active).

With `Cc1cc(C)c2nc(NC(=O)c3cc(C)on3)sc2c1`, the manual score was 1 (active).

In the case of `CC(NC(=O)c1ccccc1NC(=O)CSc1nnnn1C)c1ccccc1` (configuration not stated), the manual score was 0.

`O=C(CSc1nnc(-c2c[nH]c3ccccc23)n1-c1ccc(F)cc1)NCc1ccco1`: the manual score is -0.5.

With `O=C(Nc1nnc(-c2ccc(Cl)cc2)o1)C1=COCCO1`, the manual score is 0.

Take `Cc1ccc(-c2csc3nc[nH]c(=S)c23)cc1C`: the manual score is 1 (active).

Consider `Cc1cccc(NC(=O)COc2ccc(Br)cc2/C=N/O)c1`, for which the manual score was 0.

Turning to `CCC(C)(C)NC(=O)C(c1ccc(F)cc1)N(Cc1ccco1)C(=O)c1cnccn1` (configuration not stated), the manual score is 0.

Turning to `CCCCn1nc(C(=O)N2CCc3ccccc32)c2ccccc2c1=O`, the manual score was -1 (active).

With `O=C(Cc1ccccc1)Nc1nc(-c2cccs2)cs1`, the manual score was 0.

Regarding `CC(C)NS(=O)(=O)c1ccc(OCC(=O)Nc2ccc3c(c2)OCO3)c(Cl)c1`, the manual score is 0.

In the case of `O=C1c2cccc3c(O)ccc(c23)C(=O)N1Cc1ccccc1`, the manual score is 3.

On to `CCOC(=O)C(C(=O)OCC)c1cc(Br)c2noc3c2c1C(=O)c1ccccc1-3`, for which the manual score is 3.

For the compound `CC1CCCN(C(C(=O)Nc2ccc3c(c2)OCO3)c2ccccc2)C1` (configuration not stated), the manual score is -1 (active).

As to `O=[N+]([O-])c1ccc(/C=N/NC(=S)Nc2ccccc2F)o1`, the manual score is 1 (active).

Regarding `C/C(=N\NC(=O)c1ccccc1)c1nc2ccccc2n1C`, the manual score is 0.

For `COc1ccc(NC(=O)C(=O)NNC(=O)c2cccs2)cc1`, the manual score was 1 (active).

`CCN(CC)S(=O)(=O)c1cc(NC(=O)Cn2cnc3ccccc3c2=O)ccc1C`: the manual score was 1 (active).

For the compound `O=C(NC(=S)N(CCc1ccccc1)CCc1ccccc1)c1ccco1`, the manual score is 1 (active).

Take `N#CCCN(Cc1ccccc1)C(=S)NC(=O)c1ccccc1`: the manual score was 1 (active).

As for `NC(=O)COc1ccc(C2c3c(oc4ccccc4c3=O)C(=O)N2CC2CCCO2)cc1` (configuration not stated), the manual score was 0.

With `O=C(Cc1csc(Nc2nc(=S)[nH]c3ccccc23)n1)NCc1ccccc1Cl`, the manual score was 0.

In the case of `CN(C)C(=O)CSc1cccc2cccnc12`, the manual score was 0.

For `C/C(=N\NC(=O)c1ccccc1O)c1ccc(Br)s1`, the manual score was 0.5.

In the case of `CC(=O)C1=C(C)NC(SCc2ccc(C#N)cc2)=C(C#N)C1c1ccco1` (configuration not stated), the manual score is -1 (active).

Regarding `CCOC(=O)C1CCCN(c2ncnc3c2oc2ccccc23)C1` (configuration not stated), the manual score was -1 (active).

As for `O=C(CSc1c[nH]c2ccccc12)NCc1ccc2c(c1)OCO2`, the manual score was -0.5.

As for `C=CCOn1c(=O)c(-c2cccs2)[n+]([O-])c2ccccc21`, the manual score is 3.

For `O=C(NC(=S)Nc1ccc(N2CCCCC2)c(Cl)c1)c1cccs1`, the manual score was 0.

For `O=C(Nc1nnc(-c2ccccc2F)s1)C1CCCO1` (configuration not stated), the manual score was 0.

As for `COCCN=c1scc(-c2cccs2)n1/N=C/c1ccc(O)c(O)c1O`, the manual score was 0.

As for `CC(C)c1nc(N2CCN(C(=O)c3ccccc3)CC2)c(C#N)c2c1COC(C)(C)C2`, the manual score was -1 (active).

`CCOC(=O)CN(C(=O)CSc1nnc(Cc2ccccc2)n1-c1ccc(C)cc1)c1ccccc1`: the manual score is -1 (active).

Turning to `CCCCNC(=S)NC(=O)c1ccccc1Br`, the manual score is 0.5.

With `CCOC(=O)C1CCCN(C(=O)c2cc(-c3ccccc3)on2)C1` (configuration not stated), the manual score is 0.

As to `C=C(C)C1CC=C(C)/C(=N/NC(=O)COc2ccc(C)cc2)C1` (configuration not stated), the manual score is 0.

On to `Fc1ccc(CSc2nc3ccccc3[nH]2)c2ccccc12`, for which the manual score was 1 (active).

`C=CCSc1nc2sc3c(c2c(=O)n1CC)CCc1ccccc1-3`: the manual score is 1 (active).

With `O=C(NN=c1c(=O)c2ccccc2c1=O)c1ccccc1`, the manual score is 1 (active).

Take `N#Cc1nc(Cc2ccccc2)oc1NCCc1ccccc1`: the manual score was -0.5.

For the compound `CCOC(=O)C(C)Oc1ccc2c(CC)cc(=O)oc2c1C` (configuration not stated), the manual score is 0.

For the compound `CCC(c1nnnn1Cc1ccc(OC)cc1)N(CCCO)Cc1cc2cc3c(cc2[nH]c1=O)OCO3` (configuration not stated), the manual score is 0.

Regarding `Fc1ccc(NC(=S)Nc2ccccc2OC(F)F)cc1Cl`, the manual score was 1 (active).

As to `CC12CCC(C(=O)N(CSC(=S)N/N=C\c3ccccc3Cl)C1=O)C2(C)C` (configuration not stated), the manual score is 0.5.

On to `COc1ccc(C)cc1NC(=O)C(=O)NNC(=O)c1ccco1`, for which the manual score is 1 (active).

Regarding `CCCCn1c(-c2ccc(Cl)cc2)nc2c(=O)n(C)c(=O)[nH]c21`, the manual score was 0.

`O=C(NCc1cccs1)c1cccnc1C(=O)O`: the manual score was 0.

For the compound `CCc1ccc(-c2nc(CN3CCC(C(=O)NCc4ccco4)CC3)c(C)o2)cc1`, the manual score is -1 (active).

As for `Cc1ccc(C(=O)NC(=S)Nc2ccccc2C(F)(F)F)cc1C`, the manual score is 0.

`CC12CCC(C(=O)N(CSC(=S)N/N=C\c3ccccc3O)C1=O)C2(C)C` (configuration not stated): the manual score is 1 (active).

Regarding `S=c1[nH]nc(-c2ccco2)n1/N=C/c1ccc(Cl)cc1Cl`, the manual score is 1 (active).

As to `Cc1cc(C)nc(Sc2ncnc3sc4c(c23)CCC4)n1`, the manual score was 0.

For `Cc1cccc(OCC(=O)NC(=S)Nc2ccccc2N2CCOCC2)c1`, the manual score was 0.

In the case of `S=C1CCSc2ccc(Cl)cc2N1`, the manual score was 1 (active).

For `CCN(CC)CCCN1C(=O)c2oc3ccccc3c(=O)c2C1c1cccs1` (configuration not stated), the manual score was 1 (active).

For `O=c1[nH]c(NCCO)nc2c1C1(CCCCC1)Cc1ccccc1-2`, the manual score is 0.

With `CCC(=O)Oc1oc(-c2ccccc2)nc1C=Nc1ccccc1OC`, the manual score was 0.

For `CC(NC(=O)C1CC=CCC1C(=O)O)C1CC2CCC1C2` (configuration not stated), the manual score is 0.

As for `O=C1CC(c2ccncc2)c2cc3c(cc2N1)OCCO3` (configuration not stated), the manual score was 0.

On to `COc1ccc(CC(=O)Nc2cc(=O)n(C)c(=O)n2C)cc1`, for which the manual score was 0.

`CCOc1cc(-c2noc(-c3cccnc3)n2)ccc1OC`: the manual score was 0.

For `Cc1ccc(OC(=S)Nc2ccccc2)c(C)c1`, the manual score was 0.

Take `COc1cc(NC(=O)CSc2nccc(C)n2)c(C)cc1[N+](=O)[O-]`: the manual score was 0.

Turning to `Cc1ccc(C(=O)c2ccc(N3CCOCC3)c(F)c2)cc1`, the manual score was 0.

`CC(C)NC(=S)NC(=O)c1ccc(Cl)cc1Cl`: the manual score was 1 (active).

Take `FC(F)(F)c1cnc(NNC(=S)Nc2ccccc2Cl)c(Cl)c1`: the manual score was 1 (active).

For `CCCN(CCC)CCCNC(=O)c1cc2c(=O)n(C)c3ccccc3c2n1C`, the manual score is -1 (active).

Regarding `O=C(CSc1nc2ccc(Cl)cc2[nH]1)Nc1ccc2c(c1)CCC2`, the manual score was 0.

On to `CC(Oc1ccc2ccccc2c1)C(=O)NNC(=S)NC(=O)c1ccco1` (configuration not stated), for which the manual score was 1 (active).

Regarding `CCOC(=O)c1c(C)[nH]c(C(=O)COC(=O)CNC(=O)c2ccc(Cl)cc2)c1C`, the manual score is 0.

In the case of `CN=c1scc(-c2cccs2)n1/N=C/c1ccc(O)c(O)c1O`, the manual score is 0.

For `CC(C)C(=O)NC(=S)N(Cc1ccccc1)Cc1ccccc1`, the manual score is 1 (active).

`CC12CN(Cc3ccccc3)CC(C)(CN(Cc3ccccc3)C1)C2=NO`: the manual score is -1 (active).

On to `CCOc1ccccc1N1CCN(C(=O)c2cc3c(s2)CCC3)CC1`, for which the manual score was -0.5.

In the case of `CCn1c(-c2cc3c(C(F)(F)F)nn(C)c3s2)n[nH]c1=S`, the manual score was 0.

For the compound `COc1ccc(C(=O)N/N=C/c2ccc3cccc(OCc4ccccc4)c3n2)cc1`, the manual score was 0.

As for `N#C/C(=C/C=C/c1ccccc1)C(=O)Nc1ccccc1`, the manual score is 0.

Regarding `O=C1CCC(/C=C/c2ccccc2)=NN1Cc1ccc(Cl)c(Cl)c1`, the manual score is 0.

Take `c1ccc2c(c1)oc1c(N3CCN(Cc4ccc5c(c4)OCO5)CC3)ncnc12`: the manual score was -1 (active).

For the compound `COc1cccc(NC(=S)N/N=C2/CCCCc3ccccc32)c1`, the manual score is 0.5.

As for `Cc1cccc(C)c1NC1=NC(=S)N(c2ccc(N(C)C)cc2)C1(C)C`, the manual score was 0.

As to `O=C(NN=C1c2ccccc2-c2ccccc21)c1cccc(Br)c1`, the manual score was 1 (active).

Consider `CN(C)CCCNC(=O)c1ccc(-c2nc(-c3ccc(Cl)cc3)cs2)cc1`, for which the manual score is 0.

For the compound `N=c1n(CCN2CCCCC2)c2ccccc2n1CC(O)COc1ccccc1` (configuration not stated), the manual score was -1 (active).

Consider `Cc1ccc2cccc(Oc3nnnn3-c3ccccc3)c2n1`, for which the manual score was -1 (active).

Turning to `CCOC(=O)Cc1csc(NC(=S)NC(=O)C(C)(C)C)n1`, the manual score was 1 (active).
